# Screening results from PubChem.
# HepG2 viability: counter-screen for TGF-b inhibitors: cytotoxicity in HepG2 cells; HepG2 CAGA-GFP viability, ATP luminescence, 18 h; Potency, µM (doses to about 46.1 µM), for inactives: at the highest dose activity change, negative = cytotoxicity, most hits filed as cytotoxic; 410,000 compounds, 0.76% hits; AID 588856; also: potency is read from the fitted curve at half-maximal effect
#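 CellTiter-Glo luminescence gave cytotoxicity after 18 hours at 37 degrees C. The cells were HepG2 CAGA-GFP in 1% FBS DMEM, stimulated with 500 pg/mL TGF-beta after compound addition. %Activity was normalised to no-cell wells (complete cell-killing) and DMSO (no toxicity), and curves were fitted and classified.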
# IL1B secr inh: inflammasome signaling inhibition, IL-1 beta readout; THP-1 LPS/ATP IL-1B secretion, AlphaLISA, 16 h; hits give low values; activity change, % at 57.5 µM; 360,000 compounds, 4.7% hits; AID 743279; in the data active = activity change below about -50%; inconclusive = mostly about -30% to -49%; also: % is scaled to controls: 0 for no effect and ±100 for the full control effect
#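 THP-1 cells pretreated 1 hr with compounds (up to 57.5 uM final), then stimulated with LPS (250 ng/mL final) plus ATP (1.25 mM final); secreted IL-1B measured by AlphaLISA after 16 hr, decreased signal indicating inhibition.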
# S-ASM inh: inhibitors of human secretory acid sphingomyelinase | P17405 | placental ASM, HMU-PC fluorogenic substrate, 60 min | Potency, µM (doses to about 57.5 µM), inactives show at the top dose activity change, negative = inhibition, usual class: inhibitors | 340,000 compounds, 0.006% hits | AID 504937; also: potency is read from the fitted curve at half-maximal effect
# Target sequence (P17405 47-631 limits assumed): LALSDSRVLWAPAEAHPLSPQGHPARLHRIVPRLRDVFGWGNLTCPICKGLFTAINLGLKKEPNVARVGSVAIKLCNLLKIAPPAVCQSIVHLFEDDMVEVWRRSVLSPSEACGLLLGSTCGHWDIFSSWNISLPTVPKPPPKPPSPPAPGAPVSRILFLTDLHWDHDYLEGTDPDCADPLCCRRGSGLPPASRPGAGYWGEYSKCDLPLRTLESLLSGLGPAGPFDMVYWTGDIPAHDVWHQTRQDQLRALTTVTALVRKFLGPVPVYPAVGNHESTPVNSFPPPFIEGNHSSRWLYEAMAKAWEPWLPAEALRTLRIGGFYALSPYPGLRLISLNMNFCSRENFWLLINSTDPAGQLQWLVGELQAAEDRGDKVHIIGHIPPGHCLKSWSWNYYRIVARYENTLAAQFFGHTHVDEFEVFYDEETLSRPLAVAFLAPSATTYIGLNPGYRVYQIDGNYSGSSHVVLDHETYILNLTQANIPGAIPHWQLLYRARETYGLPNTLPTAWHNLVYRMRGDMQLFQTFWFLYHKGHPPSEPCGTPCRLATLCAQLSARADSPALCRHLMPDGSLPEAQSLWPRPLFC
#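 Human placenta-derived ASM preincubated with compound 10 min at room temperature, then reacted with 9 uM (final) fluorogenic HMU-PC substrate for 60 min at 37 C. Stop solution raises pH to 10; fluorescence read at Ex 386/Em 447 nm.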
# TDP1 cell CPT: DT40-hTDP1 cell growth loss with CPT; Potency, µM (top dose mostly 46.2 µM), without a hit: at the highest dose activity change, negative = growth inhibition, most hits filed as inhibitors; chicken DT40 Tdp1-/-;hTDP1 cells + 20 nM CPT, ATP luminescence, 48 h; 420,000 compounds, 12% hits; AID 686979; also: potency is read from the fitted curve at half-maximal effect; % is scaled to controls: 0 for no effect and ±100 for the full control effect; nearly all actives have a fitted effect of over 55% in size
#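 Cell growth measured by CellTiter-Glo luminescence after a minimum 48 h, 37 C compound exposure with 20 nM CPT in Tdp1-knockout DT40 cells stably expressing hTDP1, seeded 400/well; qHTS titration format.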
# TGFb inhibitor: TGF-b pathway inhibition. HepG2 CAGA-GFP TGF-b/SMAD3 reporter, GFP fluorescence, 18 h; TGF-beta stimulated, 500 pg/mL final. Potency, µM (top dose mostly 46.1 µM), inactives show at the top dose activity, negative = inhibition, hits mostly inhibitors. 410,000 compounds, 1.2% hits. AID 588855; also: potency is read from the fitted curve at half-maximal effect; % is scaled to controls: 0 for no effect and ±100 for the full control effect; nearly all actives have a fitted effect of over 65% in size
#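 Read-out: total well GFP (ex488/em500-530) summed from mean per-cell fluorescence. Cells: HEPG2 CAGA-GFP, 1% FBS DMEM, 18 h at 37 degrees C with 500 pg/mL final TGF-beta. Unstimulated wells served as the full-inhibition control; stimulated DMSO wells = 0%.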
# TDP1 cell noCPT: qHTS for Inhibitors of human tyrosyl-DNA phosphodiesterase 1 (TDP1): qHTS in cells in absence of CPT; DT40 Tdp1-/- hTDP1 cells, no CPT, ATP luminescence, 48 h; Potency, µM (highest dose often 46.2 µM), for the others: top-dose activity change, negative = growth inhibition, most hits filed as inhibitors; 420,000 compounds, 15% hits; AID 686978, 2013; also: potency is read from the fitted curve at half-maximal effect; % is scaled to controls: 0 for no effect and ±100 for the full control effect; nearly all actives have a fitted effect of over 55% in size
#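 Stably hTDP1-transfected Tdp1-null chicken DT40 cells were treated with library compounds minus camptothecin and grown for at least 48 hr at 37 °C, after which cellular ATP was quantified by luminescence.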
# Active calls of the source: *; ? = inconclusive; nt = not tested or not shown; [ ] = remark or other dose. A selection: hits, their analogues and other compounds. The true share with any hit is near 19%. Unless noted, calls follow the shape of the dose curve; as a rule, active = well fitted curve in the direction sought with a large enough effect; inconclusive = small, poorly fitted or top-dose-only effect, or another doubt; inactive = no such curve, though single readings can be large; an effect the other way counts as inactive or inconclusive.
SMILES,HepG2 viability,IL1B secr inh,S-ASM inh,TDP1 cell CPT,TGFb inhibitor,TDP1 cell noCPT
Cc1ccc(S(=O)(=O)N(C(=O)c2ccncc2)c2ccc3oc4c(c3c2)CCCC4)cc1[N+](=O)[O-],-4%,9,4%,-2%,?,-8%
CCOc1ccc(OCC)c(NC(=O)C2C3C=CC(O3)C2C(=O)O)c1 (stereo not given),5%,-24,nt,-2%,-2%,3%
CCOC(=O)c1cccc(Nc2nc(-c3cccnc3)nc3ccccc23)c1,-50%,-108*,-7%,23µM*,?,10µM*
Cc1cccc(NS(=O)(=O)c2cccc(C(=O)NCC(c3ccco3)N3CCCCC3)c2)c1 (stereo not given),19%,-59*,0%,21µM*,-6%,23µM*
CC(=O)NCCNC(=O)c1ccc(Sc2ccccc2)c([N+](=O)[O-])c1,0%,26,2%,-14%,1%,-19%
CN(C)c1ccsc1C(=O)NNS(=O)(=O)c1ccc(Cl)cc1,-5%,10,2%,1%,3%,-10%
Cc1ccc(C)c(OCCC(=O)OCC(=O)NNC(=O)c2ccccc2)c1,0%,2,0%,6%,10%,2%
Cc1cccc(COCC(Cc2ccccc2)N2CCN(C(=O)c3ccc(C(F)(F)F)cc3)CCC2=O)c1 (stereo not given),-32%,-76*,-4%,23µM*,?,21µM*
COc1ccc(Cc2nc3ccc(C(=O)NCc4cc(C)no4)cc3o2)cc1,-2%,-11,0%,-21%,-9%,-30%
CCC(C)NC(=O)c1ccc2nc(Cc3ccccc3)oc2c1 (stereo not given),-11%,nt,nt,?,32%,15µM*
COc1cccc2c(C)cc(N3CCCCCC3)nc12,-36%,1,326%,-15%,-22%,?
CN(CC(=O)OCC(=O)NC1CCCC1)S(=O)(=O)c1ccc(Cl)cc1,-3%,-11,0%,-10%,1%,22%
Cc1ccc(NCc2n[nH]c(=S)n2Cc2ccccc2)cc1Cl,-30%,-10,-7%,?,?,?
CCCCC[C@@H](/C=C/C1C(=O)C=C[C@H]1C/C=C\CCCC(=O)OC)OC(C)=O (stereo not given in full),-71%,-101*,-11%,9.2µM*,?,6.5µM*
COc1ccc(-n2ncc3c(=O)n(CC(=O)N4CCCc5ccccc54)cnc32)cc1,0%,-7,-3%,?,39%,23µM*
Cc1cccc(C)c1-n1ncc(C(=O)N2CCN(c3ncccn3)CC2)c1C1CCN(C(=O)OC(C)(C)C)CC1,3%,nt,nt,?,16%,?
CC(=O)Nc1cc(-c2ccc(S(C)(=O)=O)cc2)cn2c(-c3ccc(F)c(Cl)c3)cnc12,-2%,?,nt,18µM*,?,16µM*
Cc1ccc(-c2c(C)sc3ncn(CC(=O)N4CCOCC4)c(=O)c23)cc1C,-28%,17,3%,-20%,-11%,-18%
COC(=O)c1cc(-c2cccs2)nn1-c1ccccc1,-14%,9,-2%,4%,-10%,-14%
Cc1ccc(C2c3[nH]c4ccccc4c3CCN2C(=O)c2ccc(N(C)C)cc2)cc1 (stereo not given),-13%,nt,nt,21µM*,?,21µM*
O=C(Nc1ccc2c(c1)oc1ccc(S(=O)(=O)N3CCCC3)cc12)C1CC1,-23%,-57*,-6%,?,-2%,?
COc1ccc(CC(=O)NCCS(=O)(=O)N2CCN(c3ccc(F)cc3)CC2)cc1OC,10%,40,0%,?,-11%,?
CCOC(=O)[C@H]1[C@H]2COc3ccc(C)cc3[C@@H]2N2C(=O)CN(Cc3ccccc3)C(=O)[C@@]12C,-2%,?,4%,?,6%,?
O=C(CC1N=C2c3ccccc3N=C(SCc3cccc(Cl)c3)N2C1=O)NCCc1ccccc1 (stereo not given),-54%,nt,nt,?,?,?
Cc1ccc2cc(C#N)c(NCc3ccco3)nc2c1,2%,13,259%,23µM*,0%,?
SMILES,HepG2 viability,IL1B secr inh,S-ASM inh,TDP1 cell CPT,TGFb inhibitor,TDP1 cell noCPT
Cc1ccc(S(=O)(=O)c2nc(-c3cccs3)oc2N2CCC(C)CC2)cc1,-17%,nt,nt,23µM*,?,10µM*
S=C(NCc1cccs1)Nc1cc(Cl)cc(Cl)c1,-48%,-83*,-5%,?,22µM*,?
COc1ccc(C(=O)C[n+]2cc(Br)cc3ccccc32)cc1,-14%,nt,nt,?,?,22µM*
C/C(=N\NC(=O)c1ccc(NS(=O)(=O)c2cccs2)cc1)c1ccc(C(C)(C)C)cc1,-33%,65,-2%,7.3µM*,1%,9.2µM*
O=C(c1ccncc1)N1c2ccccc2Sc2ccccc21,-3%,2,-2%,21µM*,-20%,9.2µM*
CC(C(=O)Nc1cccc(C#N)c1)n1nc(-c2ccccc2)c2c(c1=O)CCCC2 (stereo not given),-11%,nt,nt,?,-62%,-24%
O=S(=O)(Nc1ccc(Br)cc1F)c1ccc2nc(-c3ccccc3)[nH]c2c1,-48%,nt,nt,-21%,?,?
CCc1cccc2c(C(=O)C(NC(C)CC)c3ccccc3)c[nH]c12 (stereo not given),-41%,-18,0%,?,?,23µM*
Cc1cc(NC(=O)CSc2ccc(Cl)cc2)no1,-1%,-16,0%,13µM*,-26%,16µM*
O=C(COc1ccc(Br)cc1Cl)NC1CCN(Cc2ccccc2)CC1,-27%,-81*,1%,?,?,?
Cc1cccc(C)c1NC(=O)Cn1cnc2c(=O)n(C)c(=O)n(C)c21,10%,13,4%,-17%,-4%,-20%
COc1ccc(CCN2CN(S(=O)(=O)c3ccccc3)c3nc4ccccc4nc32)cc1OC,-10%,-14,-2%,21µM*,?,18µM*
Cc1nn(Cc2ccccc2)c(C)c1C(=O)OCC(=O)c1cc(C)n(CC(F)(F)F)c1C,-2%,0,-13%,26µM*,-12%,26µM*
CCOc1cc2[nH]c(=O)n(CCCN3CCN(c4ccc(OC)cc4)CC3)c(=O)c2cc1OCC,6%,-14,-2%,?,26%,?
COc1ccc(N=C2S/C(=C\c3ccco3)C(=O)N2CC(C)C)cc1,-17%,-10,-12%,0%,-3%,-7%
